Bioassay records as filed in PubChem.
Shown are actives, neighbours in structure and some others; about 2.1% of the full set was active somewhere.
Sa ugtP lethal: kills S. aureus RN4220 lacking UgtP; 330,000 tested, 0.54% active; growth inhibition, % (concentration not given with the values); S. aureus RN4220 ugtP deletion, OD600 growth, 16 h; in the data active = growth inhibition above about 68%;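 note: plate controls were untreated wells for no effect and antibiotic for full effect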
CCHF vOTU inh: CCHFV vOTU protease inhibition | Pep-AMC fluorescence | inhibition, % at 11.5 µM | 370,000 tested, 0.55% active; in the data active = inhibition above about 30%; note: 0% = vehicle wells with enzyme and 100% = no enzyme wells
Sa RN4220 lethal: kills Staphylococcus aureus RN4220; S. aureus RN4220 growth, OD600, 16 h; inhibition, % (concentration not given with the values); 330,000 tested, 0.33% active; AID 1259311; in the data active = inhibition above about 85%;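 note: plate controls were untreated cells for no effect and reference antibiotic for full effect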
PfHsp40 rescue: restores yeast growth despite PfHsp40 toxicity | S. cerevisiae expressing PfHsp40, growth rescue, ATP luminescence | growth rescue, % at 12.5 µM | 340,000 tested, 0.68% active | AID 504582; in the data active = growth rescue above about 28%, passing the limit was not always enough;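 note: yeast W303a lacking pdr1 and pdr3 grown in galactose medium; growth measured after three days at 30 °C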
PrP UTR inh: inhibition of PrP 5' UTR reporter expression. 340,000 tested, 0.35% active. inhibition, % (test concentration not listed). cell-based PrP 5' UTR mRNA reporter, plate reader; in the data active = inhibition above about 52%; note: 0 = median of the neutral control wells
PrPC TRFRET: inhibitors of human cell surface prion protein PrPC; inhibition, % at 13.8 µM; TR-FRET read-out; 370,000 tested, 0.43% active; in the data active = inhibition above about 24%; note: 0% = median of the test wells and 100% = reference compound wells
Active calls of the source: *.

NC(=S)NN=C1c2ccccc2-c2c(C(=O)O)cccc21 was read as Sa ugtP lethal 2.9 and Sa RN4220 lethal 5.1.
For COc1ccccc1/C=C/C=Nn1c(-c2cc(-c3ccccc3)n[nH]2)n[nH]c1=S the results were Sa ugtP lethal -4.2 and Sa RN4220 lethal 21.0.
For CNC(=S)NN=Cc1cn(CCOc2ccc(OC)cc2)c2ccccc12 the results were Sa ugtP lethal -11.9 and Sa RN4220 lethal 18.7.
For C=CCn1c(=O)c(C(=O)Nc2ccc(C)cn2)c(O)c2ccccc21 the results were Sa ugtP lethal 100.5*, CCHF vOTU inh -7.4, Sa RN4220 lethal 96.2*, PfHsp40 rescue 0.7, PrP UTR inh -30.4 and PrPC TRFRET -4.8.
`O=C(COC(=O)c1ccc([N+](=O)[O-])o1)NC1CCCCC1` gave Sa ugtP lethal 9.2, CCHF vOTU inh 19.4, Sa RN4220 lethal 5.8, PfHsp40 rescue 213.1*, PrP UTR inh -16.1 and PrPC TRFRET -18.2.
CC(=NNC(=O)c1cccs1)c1c(O)cc(C)oc1=O was read as Sa ugtP lethal 4.2 and Sa RN4220 lethal 4.2.
c1ccc2c(c1)[IH]c1ccccc1-2 was read as CCHF vOTU inh -4.7, PfHsp40 rescue 7.9, PrP UTR inh -11.5 and PrPC TRFRET 35.3*.
Screening C=CCOc1ccccc1C=NO returned Sa ugtP lethal 4.3 and Sa RN4220 lethal 4.7.
Screening COc1ccc(-c2sc3ccccc3c2/C=C/c2ccncc2)cc1 returned CCHF vOTU inh 11.6, PfHsp40 rescue 75.4*, PrP UTR inh -4.2 and PrPC TRFRET 5.4.
Screening COC(=O)c1cnc(NNC(=O)c2ccc([N+](=O)[O-])cc2)nc1C(F)(F)F returned Sa ugtP lethal 6.4, CCHF vOTU inh 1.8, Sa RN4220 lethal 6.5, PfHsp40 rescue 63.0*, PrP UTR inh -17.3 and PrPC TRFRET -29.0.
Screening CCCn1c(SCC(=O)N2CCN(C(=O)c3ccco3)CC2)nc2ccccc2c1=O returned Sa ugtP lethal 1.7, CCHF vOTU inh 5.5, Sa RN4220 lethal 0.4, PfHsp40 rescue 74.2*, PrP UTR inh -24.6 and PrPC TRFRET -9.5.
Screening CCOC(=O)c1ccc(-c2ccc(C3Nc4ccccc4C(=O)N3O)o2)cc1 (stereo unspecified) returned Sa ugtP lethal -14.7, CCHF vOTU inh 3.7, Sa RN4220 lethal 3.4, PfHsp40 rescue 364.4*, PrP UTR inh -53.7 and PrPC TRFRET 4.7.
CCN=C1SC(=Cc2ccc(Sc3ccc(Cl)cc3)o2)C(=O)N1CC was read as Sa ugtP lethal -8.8 and Sa RN4220 lethal 0.0.
For CC(=O)N1CC[n+]2c(-c3ccc(Cl)cc3)csc21 the results were Sa ugtP lethal 17.6, CCHF vOTU inh -18.1, Sa RN4220 lethal -0.4, PfHsp40 rescue 65.7*, PrP UTR inh -24.1 and PrPC TRFRET -8.4.
`Cc1cc(C)c(N=Cc2c(O)c3ccccc3oc2=O)c(C)c1` gave Sa ugtP lethal 3.9, CCHF vOTU inh -2.2, Sa RN4220 lethal 1.7, PfHsp40 rescue 66.0*, PrP UTR inh -36.9 and PrPC TRFRET 1.4.
CCCNC(=O)CC(NS(=O)(=O)c1ccc(Cl)cc1)c1ccco1 (stereo unspecified) was read as Sa ugtP lethal 0.5, CCHF vOTU inh 6.7, Sa RN4220 lethal 2.7, PfHsp40 rescue 123.9*, PrP UTR inh -10.5 and PrPC TRFRET 3.0.
For NNc1ccc2c(C(F)(F)F)cc(C(F)(F)F)nc2n1 the results were Sa ugtP lethal 15.1, CCHF vOTU inh -33.8, Sa RN4220 lethal 24.8, PfHsp40 rescue -0.6, PrP UTR inh -22.7 and PrPC TRFRET -5.2.
CC(=NNC(=O)CC(C)C)c1ccc(Cl)c(Cl)c1 was read as Sa ugtP lethal -2.1 and Sa RN4220 lethal -0.9.
COc1cc(C=NNC(=O)Cn2nc([N+](=O)[O-])cc2C)cc(Br)c1OCc1ccccc1 was read as Sa ugtP lethal -14.7 and Sa RN4220 lethal -1.9.
Screening CN1C(=O)C(=CC(=O)c2cccs2)c2ccccc21 returned Sa ugtP lethal 9.8 and Sa RN4220 lethal 8.2.
`O=c1cc2c(nn1Cc1ccc(Cl)cc1)-c1ccccc1CC2` gave Sa ugtP lethal -13.6, CCHF vOTU inh 33.3*, Sa RN4220 lethal -0.4, PfHsp40 rescue 5.1, PrP UTR inh -1.0 and PrPC TRFRET 7.2.
`CCCC(=O)NC(c1ccc(N(C)C)cc1)c1ccc2cccnc2c1O` (stereo unspecified) gave CCHF vOTU inh 2.1, PfHsp40 rescue 409.8*, PrP UTR inh 37.5 and PrPC TRFRET 21.1.
Screening Cc1c(C#N)c(O)[nH]c(=O)c1N=Nc1ccc(S(N)(=O)=O)cc1 returned Sa ugtP lethal 6.8, CCHF vOTU inh 24.8, Sa RN4220 lethal 1.8, PfHsp40 rescue -0.1, PrP UTR inh -32.9 and PrPC TRFRET -37.5.
Screening CCCCCCCCN1[C@@H](CC(=O)OCC)c2ccc(C(F)(F)F)cc2S1(=O)=O returned CCHF vOTU inh 4.0, PfHsp40 rescue 38.0*, PrP UTR inh -23.4 and PrPC TRFRET 7.0.
For N#CC(=NO)c1nc2ccccc2s1 the results were Sa ugtP lethal -1.6 and Sa RN4220 lethal 7.5.
CC1c2cccc(O)c2C(O)=C2C(=O)C3(O)C(O)=C(C(N)=O)C(=O)C(N(C)C)C3C(O)C21 (stereo unspecified) was read as Sa ugtP lethal 99.6* and Sa RN4220 lethal 97.5*.
For CCOC1OC(C(=O)N2CCCCCCC2)=CC(c2cn(C(C)=O)c3ccccc23)C1CCCO (stereo unspecified) the results were Sa ugtP lethal -0.2 and Sa RN4220 lethal 6.2.
`O=C(NN=Cc1ccccc1F)c1ccc(COc2ccccc2Cl)o1` gave Sa ugtP lethal 21.7 and Sa RN4220 lethal 4.1.
C/C(C=NNC(=O)CSc1nc(C)cc(C)n1)=C\c1ccccc1 was read as Sa ugtP lethal -5.8 and Sa RN4220 lethal -1.5.
Cc1cc(OCC(=O)OCC(=O)N(C)c2c(N)n(Cc3ccccc3)c(=O)[nH]c2=O)ccc1Cl was read as Sa ugtP lethal -7.7, CCHF vOTU inh -4.1, Sa RN4220 lethal 0.4, PfHsp40 rescue 0.7, PrP UTR inh -23.0 and PrPC TRFRET 2.5.
`CC(C(=O)N1CCNCC1)n1cc(CCCN=C(N)N)nn1` (stereo unspecified) gave Sa ugtP lethal -1.5 and Sa RN4220 lethal 3.8.
